Screening data as filed in PubChem BioAssay.
Shown is part of a subset that was picked to be rich in hits.
VACV Venus inh: qHTS for Stage-Specific Inhibitors of Vaccinia Orthopoxvirus: Venus Reporter Primary qHTS; 0.46% of 330,000 active; Potency, µM (doses to about 36.5 µM), for the others: at the highest dose activity change, negative = inhibition, usual class: inhibitors; Vaccinia virus Venus reporter expression, fluorescence; AID 720580, 2013; calls by dose curve; tested in A549 cells; note: potency is the fitted concentration of half-maximal effect; % is set by controls: 0 for no effect and ±100 for the full control effect; nearly all actives have a fitted effect of over 30% in size
Vaccinia mCherry: qHTS for Stage-Specific Inhibitors of Vaccinia Orthopoxvirus: mCherry Reporter Primary qHTS. 0.63% of 310,000 active. Vaccinia virus mCherry reporter infection, fluorescence. Potency, µM (highest dose often 36.5 µM), for the others: top-dose activity change, negative = inhibition, hits mostly inhibitors; calls by dose curve; tested in A549 cells; note: potency is the fitted concentration of half-maximal effect; % is set by controls: 0 for no effect and ±100 for the full control effect; nearly all actives have a fitted effect of over 35% in size
Shiga inhibitor: A qHTS for Small Molecule Inhibitors of Shiga Toxin | Vero cells, Shiga toxin protein synthesis inhibition reporter | inhibition, % at 38.7 µM | 9.2% of 290,000 active | AID 2315, 2010; in the data active = inhibition mostly above about 28%, no sharp cut-off; inactive = mostly below about 43%; note: 0% is about no effect
LASV entry inh: qHTS for Inhibitors of binding or entry into cells for Lassa Virus; Lassa virus pseudotype entry inhibition, cell reporter; Potency, µM (series often up to 37.9 µM), for inactives: top-dose activity change, negative = inhibition, most hits filed as inhibitors; 1.2% of 300,000 active; calls by dose curve; tested in HEK293 cells; note: potency is the fitted concentration of half-maximal effect; % is set by controls: 0 for no effect and ±100 for the full control effect; nearly all actives have a fitted effect of over 50% in size
Marburg entry inh: qHTS for inhibitors of binding or entry into cells for Marburg Virus; 1.8% of 300,000 active; Marburg virus pseudotyped entry inhibition, cell reporter; Potency, µM (series often up to 37.8 µM), inactives show at the highest dose activity change, negative = inhibition, hits mostly inhibitors; calls by dose curve; tested in HEK293 cells; note: potency is the fitted concentration of half-maximal effect; % is set by controls: 0 for no effect and ±100 for the full control effect
CHX counter: Cycloheximide Counterscreen for Small Molecule Inhibitors of Shiga Toxin; max response, %; 12% of 300,000 active; cell reporter, cycloheximide protein synthesis inhibition counterscreen; in the data active = max response mostly above about 13%, no sharp cut-off; inactive = mostly below about 14%; note: read at 38.3 µM for the half of the compounds with a filed dose; 0% is about no effect
Starred values were filed as active, the others as inactive; i = inactive; ? = inconclusive; . = no result shown; [ ] = dose if it differs, or a comment.

SMILES	VACV Venus inh	Vaccinia mCherry	Shiga inhibitor	LASV entry inh	Marburg entry inh	CHX counter
COc1ccc(C)cc1Nc1nc(-c2c[nH]c3ccccc23)cs1	7%	-16%	-17	1%	10%[46.1 µM]	9
CCCNc1nc(Cl)nc(Nc2ccc(Cl)cc2)n1	?	-2%	8	?	?	15*
COCCN1Cc2cccc(C(=O)Nc3ccc(-c4nc5ccccc5[nH]4)cc3)c2C1=O	-26%	-12%	12	1%	?	11*
O=C(c1ccc2c(c1)OCCCO2)N1CCCCC1	.	.	35	.	.	30
O=C(CN1CCN(c2ccccn2)CC1)Nc1ccccc1Br	.	.	-5	.	.	-2
O=C(c1ccc2c(c1)OCO2)c1cn(Cc2ccc(F)cc2)c2ccccc2c1=O	-14%	-13%	.	13%[46.1 µM]	-7%[46.1 µM]	.
COCc1c(C(=O)N2CCN(C3CCCCC3)CC2)cnn1-c1ncc(C)c(-c2cccs2)n1	-11%	-2%	.	.	.	.
NC1(c2ccc(-c3nc4ccn5c(=O)[nH]nc5c4cc3-c3ccccc3)cc2)CCC1	10µM*	7.9µM*	.	.	.	.
CC1(C(=O)NS(=O)(=O)c2cccc(OC(F)F)c2)CCN1C(=O)CCc1cccs1 (stereo not given)	7%	-11%	.	.	.	.
CN(C)c1ccc(/C=N/NC(=O)CCc2c[nH]c3ccccc23)cc1	-21%	-29%	13	2µM*	?	13
Cc1cnc(SCc2ccccn2)nc1C1CCCN(C(=O)c2noc3c2CCCC3)C1 (stereo not given)	?	-16%	.	.	.	.
O=[N+]([O-])c1cccc2[nH]cnc12	-17%	-15%	.	.	.	.
Cc1cccc(C(=O)OCC(=O)N(C)c2ccccc2)c1C	-17%	?	35*	?	-10%[46.1 µM]	14*
CCCCNc1c(-c2ccc(-c3ccc(OC)cc3)c(OC)c2)nc2ccccn12	?	32µM*	.	.	.	.
COc1cc(Nc2c3c(nc4ccccc24)CCCC3)cc(OC)c1OC	?	?	-4	-19%[46.1 µM]	4.5µM*	-3
Cc1ccc(C(=O)NCCSc2snnc2C)cc1	-3%	.	71*	-2%	?	54*
CC(C)c1ccc(Nc2nccc(-c3cnn4ncccc34)n2)cc1	.	.	.	11µM*	.	.
COc1cc2nc(CN(C)Cc3nc4ccccc4c(=O)[nH]3)[nH]c(=O)c2cc1OC	.	.	-15	1%	7%	-6
O=c1c2ccccc2nnn1CSc1nnnn1-c1ccc(O)cc1	.	.	67*	.	.	32*
Cc1ccc(-c2csc(NC(=O)N3CCOCC3)n2)cc1	?	-27%	111*	-1%[46.1 µM]	?	38*
Cc1ccc(SCc2nn(C)c(Cl)c2C=O)cc1	6%	1%	57*	0%	3%[46.1 µM]	42*
COc1ccc(C(=O)/C=C/N(C)C)cc1	.	.	-24	-16%	?	20*
Cc1ccc(S(=O)(=O)C(CNS(=O)(=O)c2ccc(F)c(C(F)(F)F)c2)c2ccco2)cc1 (stereo not given)	-22%	-21%	.	-15%[46.1 µM]	.	.
O=C(C[n+]1cc(-c2ccccc2)n2c1CCC2)Nc1nc(-c2ccccc2)cs1	-11%	i	1	10%	20%	12
C[C@H](CCC(=O)NCCS(=O)(=O)O)C1CC[C@H]2C3CC[C@@H]4C[C@H](O)CC[C@]4(C)C3C[C@H](O)[C@]12C (stereo not given in full)	-13%	-10%	.	.	.	.
SMILES	VACV Venus inh	Vaccinia mCherry	Shiga inhibitor	LASV entry inh	Marburg entry inh	CHX counter
CCOC(=O)N1CCN(Cc2nc(-c3cccs3)no2)CC1	.	.	81*	.	.	30*
Cc1cc(Br)ccc1NC(=O)CN1C(=O)c2cccnc2Sc2ccccc21	-10%	-10%	.	-8%[46.1 µM]	7%[46.1 µM]	.
Cc1noc(NS(=O)(=O)c2ccc(N/C=C\C(=O)c3ccc(F)cc3)cc2)c1C	3%	0%	90*	18%	-5%[46.1 µM]	61*
CCCOc1ccc(C(=O)CCNc2ccc(C)c(Cl)c2)cc1	-2%	-25%	-11	10%	13%	-3
COc1ccc(C(=O)Nc2cccc(C(=O)N/N=C/c3ccc(OC)cc3OC)c2)cc1	-16%	?	47	-9%[46.1 µM]	-24%[46.1 µM]	39*
Brc1cc(Br)c2nc(-c3ccc(N4CCOCC4)cc3)ccc2c1	-4%	-20%	55*	?	24%	38*
CC1=C([N+](=O)[O-])C(c2ccccc2)C2=C(N1)c1ccccc1C2=O (stereo not given)	?	13µM*	-13	?	?	-1
O=C(N/N=C/c1cccc(Oc2ccccc2)c1)c1cccc(O)c1	-23%	-23%	58*	-27%[46.1 µM]	?	35*
